Gli-Sufu antag: Gli-Sufu pathway antagonists, primary screen, luciferase luminescence, Sufu-KO-LIGHT cells, uHTS; actives 0.74% (n = 340,000); AID 588413, 2011; inhibition, % at 5 µM; Sufu-KO-LIGHT fibroblasts, Gli luciferase reporter luminescence;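 active = inhibition above about 55%, limit read from the data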;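 also: 0% = DMSO-treated cells and 100% = wells with medium but no cells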
Jurkat NFkB inh: inhibitors of induced NF-kB luciferase reporter, primary screen, TCR NF-kB activation inhibitor project, cell-based, luminescence, uHTS | Jurkat, PMA/ionomycin-induced NF-kB luciferase reporter | inhibition, % at 4 µM | actives 0.53% (n = 330,000); in the data active = inhibition above about 50%
Mdm2-MdmX inh: inhibitors of human Mdm2-MdmX association, primary screen, cell-based, luminescence, split luciferase, SaOS-2, uHTS; SaOS-2 split-luciferase Mdm2/MdmX complementation; inhibition, % at 8 µM; Protein Mdm4 (Homo sapiens) + E3 ubiquitin-protein ligase Mdm2 (Homo sapiens), …; actives 3% (n = 330,000);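 active = inhibition of at least 50% at 8 µM in the primary screen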
Target sequence (O15151 whole entry, looked up): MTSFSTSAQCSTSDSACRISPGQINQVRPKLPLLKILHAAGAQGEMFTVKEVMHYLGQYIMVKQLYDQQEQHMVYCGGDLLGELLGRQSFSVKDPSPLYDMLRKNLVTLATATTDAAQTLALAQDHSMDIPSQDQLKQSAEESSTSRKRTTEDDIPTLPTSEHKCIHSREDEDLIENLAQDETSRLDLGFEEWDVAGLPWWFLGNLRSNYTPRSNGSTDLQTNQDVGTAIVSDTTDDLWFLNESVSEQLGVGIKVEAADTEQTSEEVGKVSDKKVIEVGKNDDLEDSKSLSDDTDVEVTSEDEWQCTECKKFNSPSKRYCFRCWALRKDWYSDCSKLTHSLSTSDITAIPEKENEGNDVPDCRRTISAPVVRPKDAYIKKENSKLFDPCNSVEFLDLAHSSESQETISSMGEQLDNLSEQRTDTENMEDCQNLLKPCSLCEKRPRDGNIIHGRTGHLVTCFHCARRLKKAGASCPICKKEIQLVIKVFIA
Target sequence (Q00987 whole entry, looked up): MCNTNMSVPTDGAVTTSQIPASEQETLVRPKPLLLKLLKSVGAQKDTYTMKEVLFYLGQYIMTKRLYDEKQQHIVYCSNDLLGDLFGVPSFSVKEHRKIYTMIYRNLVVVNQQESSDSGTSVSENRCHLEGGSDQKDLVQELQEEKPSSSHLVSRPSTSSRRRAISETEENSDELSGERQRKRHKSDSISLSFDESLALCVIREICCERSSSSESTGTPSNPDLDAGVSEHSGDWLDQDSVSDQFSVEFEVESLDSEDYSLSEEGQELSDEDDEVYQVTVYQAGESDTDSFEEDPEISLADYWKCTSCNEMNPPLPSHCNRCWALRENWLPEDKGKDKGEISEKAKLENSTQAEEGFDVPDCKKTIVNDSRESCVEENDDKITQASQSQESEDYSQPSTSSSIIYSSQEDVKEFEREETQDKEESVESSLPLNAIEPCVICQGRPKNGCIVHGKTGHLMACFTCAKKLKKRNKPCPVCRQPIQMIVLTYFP
697 NFkB inh: inhibitors of PMA/ionomycin-induced NF-kB reporter, 697 cells, primary screen, B-cell NF-kB inhibitor project, cell-based, luminescence, uHTS | 697 B-cell NF-kB luciferase reporter, 16 h | inhibition, % at 4 µM | actives 0.33% (n = 330,000) | AID 435022, 2010; in the data active = inhibition above about 35%
Shn3 3UTR inh: reduction of Shn3 3'UTR firefly luciferase signal, primary screen, Schnurri-3 inhibitor project, cell-based, Clone20 osteoblasts, set 2; Clone20 osteoblast Shn3 3'UTR firefly luciferase, 24 h; AID 588674, 2011; inhibition, % at 12.5 µM; actives 0.52% (n = 360,000);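 active = mean inhibition of at least 75% with every replicate also reaching 75%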;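 also: 0% = median of neutral control wells and 100% = pilot-screen positive control compound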
Jurkat NFkB conf: PMA/ionomycin-induced NF-kB reporter inhibitors, Jurkat retest, confirmation, T-cell NF-kB inhibitor project, cell-based, luminescence, single concentration; shares compounds with Jurkat NFkB inh; Jurkat NF-kB luciferase, 16 h; inhibition, % at 4 µM; actives 27% (n = 2,700); AID 435020, 2010;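 active = inhibition reaching about 45% at 4 µM in either replicate, limit read from the data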;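 also: plate controls were PMA/ionomycin stimulated DMSO wells for no effect and unstimulated DMSO wells for full effect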
697 NFkB conf: PMA/ionomycin-induced NF-kB reporter inhibitors, 697 retest, confirmation, B-cell NF-kB inhibitor project, cell-based, luminescence, single concentration | actives 35% (n = 2,000) | 697 B-cell NF-kB luciferase, 16 h | AID 449746, 2010 | shares compounds with 697 NFkB inh | inhibition, % at 4 µM; in the data active = inhibition mostly above about 28%, no sharp cut-off; inactive = mostly below about 22%
Mdm2 MdmX conf: Mdm2-MdmX complex disruptors, retested hits, confirmation, luminescence, single concentration; actives 55% (n = 10,000); AID 489028, 2010; Mdm2-MdmX binding, luminescent assay; inhibition, % at 8 µM; shares compounds with Mdm2-MdmX inh; in the data active = inhibition above about 40%
FLuc counter: full-length luciferase signal inhibition, confirmation, counter-screen for Mdm2/MdmX interaction inhibitor project, cell-based, single concentration, SaOS-2; actives 77% (n = 6,200); shares compounds with Mdm2-MdmX inh; inhibition, % at 8 µM; AID 504607, 2011; SaOS-2 full-length luciferase counterscreen, luminescence;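 active = mean inhibition at 8 µM reaching about 37%, which flags the compound as non-specific, limit read from the data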;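 also: p53-null SaOS-2 cells with luciferase driven by a doxycycline-inducible promoter; compound on cells about two nights before reading with doxycycline added after day one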
Gli-Sufu confirm: Gli-SUFU pathway antagonists, confirmation, single concentration, luciferase luminescence, Sufu-KO-LIGHT cells. shares compounds with Gli-Sufu antag. Gli luciferase reporter. AID 602428, 2012. inhibition, % at 5 µM. actives 40% (n = 2,500);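 active = mean inhibition at 5 µM reaching about 45%, limit read from the data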;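 also: plate controls were DMSO-treated cells for no effect and wells lacking cells for full effect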
Gli cytotox: cytotoxicity in Sufu-KO-LIGHT cells, confirmation, cytotoxicity control for Gli-SUFU antagonist project, cell-based, ATP luminescence, single concentration; cytotoxicity, % at 5 µM; AID 651994, 2013; actives 32% (n = 2,500); shares compounds with Gli-Sufu antag;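 active = mean cytotoxicity at 5 µM above about 25%, limit read from the data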;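 also: cells exposed to compound overnight for roughly 16 to 18 hours; plate controls were DMSO wells with cells for no effect and medium without cells for full effect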
Wnt3a cs: Wnt3a reporter signal inhibition, confirmation, counter-screen for Gli-SUFU antagonist project, Wnt-LIGHT cells, luminescence, single concentration | shares compounds with Gli-Sufu antag | Wnt3a-driven luciferase reporter | inhibition, % at 6.25 µM | actives 20% (n = 2,500);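 active = mean inhibition above about 25%, limit read from the data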
Numbers without * were called inactive; · = no result shown. Most compounds without a hit are left out; they make up all but 3.8% or so of the library.

SMILES	Gli-Sufu antag	Jurkat NFkB inh	Mdm2-MdmX inh	697 NFkB inh	Shn3 3UTR inh	Jurkat NFkB conf	Mdm2 MdmX conf	FLuc counter	Gli-Sufu confirm	Gli cytotox	Wnt3a cs	others
O=[N+]([O-])c1nn(-c2ccc3c(c2)OCCO3)n(O)c1=Nc1ccccc1	·	71.2*	91.1*	9.4	66.2	88.6*	95.4*	53.4*	·	·	·
CCOc1ccccc1N1CCN(C(=O)c2cc(-c3cccnc3)nc3c(Cl)cccc23)CC1	2.5	67.5*	87.8*	-30.7	12.7	13.4	82.8*	52.5*	·	·	·
Cc1ccc(N=Cc2sc(O)c3ccccc23)cc1	-53.9	-197.2	-261.6	-257.0	-188.0	13.8	·	·	·	·	·	697 NFkB conf=-35.5
COc1cc(-c2c(-c3cc(OC)c(OC)c(OC)c3)noc2C)ccc1F	50.9	71.0*	83.6*	-280.1	·	47.0*	88.5*	106.7*	66.8*	65.4*	-0.4	697 NFkB conf=-162.2
COc1ccc(C)cc1NS(=O)(=O)c1ccc(-c2cnc(C3CC3)o2)cc1	65.5*	65.6*	82.6*	-272.4	89.6*	68.3*	52.0*	111.4*	62.1*	65.8*	14.8	697 NFkB conf=-213.2
COC(=O)c1nn(-c2ccc(OC)cc2)ccc1=O	3.9	-12.7	-16.9	-4.3	-9.8	·	·	·	·	·	·
CCCC(=O)NC(c1ccc(C)cc1)c1ccc2cccnc2c1O (centres undefined)	89.2*	52.0*	80.6*	-10.4	74.3	85.8*	87.2*	53.0*	85.1*	49.6*	86.9*
Cc1cc(NC(=O)CSc2ccc(-c3nc4cc(C)c(C)cc4[nH]3)cn2)no1	96.6*	-174.8	5.9	-32.1	-42.7	-85.8	·	·	21.0	26.9*	-205.6
CCc1ccc(NC(=O)CN(c2ccc3c(c2)OCO3)S(=O)(=O)c2c(C)noc2C)cc1	-4.7	-9.3	-2.3	-6.8	27.7	·	·	·	·	·	·
CCn1cc2nc(SCC(=O)Nc3ccc(OC)c(OC)c3)n(Cc3ccc(OC)cc3)c(=O)c2n1	27.5	-40.9	-17.3	-35.6	-39.3	·	·	·	·	·	·
N=c1ccn(CC(=O)c2ccc(-c3ccccc3)cc2)cc1	81.7*	57.9*	66.0*	10.0	62.6	45.8	69.3*	41.3*	84.2*	24.8	29.8*
CCCCCCCCn1ccc(=N)cc1	38.2	80.0*	54.6*	78.3*	·	73.2*	61.1*	47.7*	·	·	·	697 NFkB conf=63.8*
CC1CCC(NC(=O)c2cccc(S(=O)(=O)N3CCOCC3)c2)CC1 (centres undefined)	·	·	·	·	-14.7	·	·	·	·	·	·
Cc1ccc(Nc2nc(-c3c(C)nc4ccccn34)cs2)cc1	62.3*	83.0*	89.3*	-396.3	52.1	61.5*	73.0*	81.1*	·	·	·	697 NFkB conf=-53.8
C=CCNC(=O)c1ccc(-c2nc(-c3ccccc3)cs2)cc1	-68.9	-53.7	-76.6	-278.5	-39.6	·	·	·	·	·	·	697 NFkB conf=-145.3
O=[N+]([O-])c1cc(-c2ccccc2)cc([N+](=O)[O-])c1O	8.9	·	·	·	-3.3	·	·	·	·	·	·
O=C(CCl)N(c1ccc(Cl)cc1)c1c[nH]c2ccccc12	88.3*	70.6*	68.8*	80.3*	98.0*	26.1	100.2*	52.0*	·	·	·	697 NFkB conf=36.0*
COc1cccc(OCC(=O)N2CCCc3ccccc32)c1	12.2	-6.4	-34.7	-4.2	-13.2	·	·	·	·	·	·
CC(=O)n1cc(N(C(=O)CCl)c2ccccc2)c2ccccc21	1.9	72.2*	96.6*	-46.5	·	11.2	100.1*	51.5*	·	·	·
CC(=O)NC(c1ccc2ccccc2c1)c1ccc2cccnc2c1O (centres undefined)	91.6*	56.8*	86.1*	-12.1	85.3*	82.2*	89.7*	21.9	82.9*	40.0*	77.8*
COc1ccc(C(=O)CN2C(=O)c3ccccc3S2(=O)=O)cc1	88.3*	73.3*	93.6*	56.4*	70.9	58.1*	95.4*	25.5	93.4*	38.3*	101.7*	697 NFkB conf=59.8*
COCCn1c(C)cc(C2=NNC(=Nc3ccc(OC)cc3)SC2)c1C	-2.1	-10.8	1.4	-10.0	9.7	·	·	·	·	·	·
O=C(/C=C/c1ccccc1Br)c1ccc2c(c1)OCO2	16.0	-22.4	-12.6	-33.6	9.7	·	·	·	·	·	·
O=C(NNc1ccnc2cc(Cl)ccc12)C1CCCCC1	76.7*	69.1*	26.3	-0.5	84.0	63.9*	·	·	76.1*	35.4*	34.4*
CCc1ccc(NC(=O)c2cnc(SC)nc2C)cc1	-12.2	4.3	22.9	-5.0	-22.8	·	·	·	·	·	·
CCCCCCCn1c2c(c(=N)c3ccccc31)CCC2	88.9*	72.0*	88.6*	25.3	97.1*	66.8*	71.4*	36.6*	·	·	·
COc1ccc(NS(=O)(=O)c2ccc(C)c(C(=O)NCCCN3CCCC3=O)c2)cc1	0.6	4.2	4.9	1.7	6.4	·	·	·	·	·	·
CCCCC(=O)NC(c1ccc(N(C)C)cc1)c1ccc2cccnc2c1O (centres undefined)	87.6*	53.6*	74.6*	-22.7	93.0*	76.9*	86.0*	23.7	85.9*	36.8*	93.3*
Cc1cc(/C=N/n2cnnc2)c(C)n1-c1ccc(OCc2ccc(Cl)cc2Cl)cc1	82.3*	70.2*	73.6*	40.2*	98.1*	32.4	31.3	·	81.6*	34.7*	67.9*	697 NFkB conf=12.7
